These results are taken from PubChem BioAssay AID376 (PDSP, 2006).

The whole screen tested about 2,000 compounds, of which about 250 (12%) were called active. No stated cut-off is given here; in the data, active means hERG blockade below about -20% or above about 20%; inactive means in between. This excerpt belongs to a sample that is enriched for actives.

Chain of Voltage-gated inwardly rectifying potassium channel KCNH2 (Homo sapiens) (Q12809 whole entry, looked up): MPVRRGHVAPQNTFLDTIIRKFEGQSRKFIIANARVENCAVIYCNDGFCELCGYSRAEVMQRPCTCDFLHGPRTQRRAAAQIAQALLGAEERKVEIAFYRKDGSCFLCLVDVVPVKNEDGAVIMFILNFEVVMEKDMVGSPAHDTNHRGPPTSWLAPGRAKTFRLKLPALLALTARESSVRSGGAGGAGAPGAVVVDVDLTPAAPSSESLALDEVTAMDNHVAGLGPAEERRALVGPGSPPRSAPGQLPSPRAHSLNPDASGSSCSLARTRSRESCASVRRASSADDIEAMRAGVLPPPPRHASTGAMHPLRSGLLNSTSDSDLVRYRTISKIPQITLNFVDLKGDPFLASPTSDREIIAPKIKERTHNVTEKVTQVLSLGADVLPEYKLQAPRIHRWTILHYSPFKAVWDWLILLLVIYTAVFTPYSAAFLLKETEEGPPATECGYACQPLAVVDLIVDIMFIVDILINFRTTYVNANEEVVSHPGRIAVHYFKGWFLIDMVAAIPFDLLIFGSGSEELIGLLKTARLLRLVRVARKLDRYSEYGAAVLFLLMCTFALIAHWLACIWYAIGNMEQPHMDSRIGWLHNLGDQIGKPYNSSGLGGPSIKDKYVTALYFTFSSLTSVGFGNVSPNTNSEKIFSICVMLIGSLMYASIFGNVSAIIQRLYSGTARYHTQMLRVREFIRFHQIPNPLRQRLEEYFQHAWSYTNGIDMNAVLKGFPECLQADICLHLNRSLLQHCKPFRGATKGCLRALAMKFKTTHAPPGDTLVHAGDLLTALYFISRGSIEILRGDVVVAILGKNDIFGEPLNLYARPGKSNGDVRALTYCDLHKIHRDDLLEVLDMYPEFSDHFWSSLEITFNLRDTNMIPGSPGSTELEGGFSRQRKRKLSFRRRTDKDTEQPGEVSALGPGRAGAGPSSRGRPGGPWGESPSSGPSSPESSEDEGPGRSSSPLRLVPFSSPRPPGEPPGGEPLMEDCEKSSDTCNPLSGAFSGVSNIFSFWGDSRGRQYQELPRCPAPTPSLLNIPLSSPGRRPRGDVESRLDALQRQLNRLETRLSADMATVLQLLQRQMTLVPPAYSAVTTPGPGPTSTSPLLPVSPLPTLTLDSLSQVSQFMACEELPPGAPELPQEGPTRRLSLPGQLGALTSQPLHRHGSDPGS

This assay addresses Voltage-gated inwardly rectifying potassium channel KCNH2 (Homo sapiens) (UniProt Q12809). Description: modulators of KCNH2 ion channel function, cellular (AID 376).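 Further: 0% = buffer alone and 100% = reference blocker.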 The note with it: hERG-expressing cells, channel activity single-concentration screen; concentration not given here.
On to `O=S(=O)(O)c1ccc(N=Nc2ccc3c(S(=O)(=O)O)cccc3c2O)c2ccccc12`, for which the hERG blockade is 14.9% (inactive).
As for `O=C(Cn1ccc(=O)[nH]c1=O)Nc1ccc(C(=O)O)c(O)c1`, the hERG blockade is -7.44% (inactive).
The same measure for `c1ccc2c(c1)c1ccccc1n2Cn1c2ccccc2c2ccccc21`: -38.4% (active); for `Cn1c(CC(O)c2nc3ccccc3n2C)nc2ccccc21` (stereo not given): -5.68% (inactive).
Then `N=c1sc2ccccc2n1CCS` (tested in a mixture with another compound), with 5.15% (inactive); and `Nc1nc(-c2ccc3ccccc3c2)cc(-c2cc(-c3ccc4ccccc4c3)nc(N)n2)n1`, with 2.73% (inactive); and `CC1(CC(=O)O)OC2CCCCCC2O1` (stereo not drawn) (tested in a mixture with another compound), with 1.56% (inactive).
Regarding `O=C(O)C1C2CC3C(OC(=O)C31)C2Br` (stereo not given), the hERG blockade was 2.45% (inactive).
The same measure for `CC(CC(=O)O)C(C(=O)O)C(=O)O` (stereo not given): 2.78% (inactive).
Turning to `COc1cccc2c1C(=O)c1c(O)c3c(c(O)c1C2=O)CC(O)(C(=O)CO)CC3OC1CC(N)C(O)C(C)O1.[W]` (stereo not given), the hERG blockade was 0.939% (inactive).
Then `Nc1ccc(S(=O)(=O)Nc2cnc3ccccc3n2)cc1`, with 8% (inactive).
The same measure for `CN1CC(c2ccccc2)C(O)(C2(c3ccccc3)CN(C)CC(c3ccccc3)C2=O)C(c2ccccc2)C1` (stereo not given): 20.8% (active); for `N=C(N)SCc1cccc(-c2nc3ccccc3c(=O)o2)c1`: -5.77% (inactive); for `CC(=O)Nc1nc(NC(C)=O)c2[nH]c(CO)nc2n1`: 0.0402% (inactive).
For the compound `CCC1(O)C(=O)OCc2c1cc1n(c2=O)Cc2cc3c(CN(C)C)c(O)ccc3nc2-1` (stereo not given), the hERG blockade was 21.4% (active).
Then `NC(=S)NN=Cc1c[nH]c2ccccc12`, with 9.72% (inactive); and `O=CN1CCN(CC(O)CN2CCCCC2)CC1` (stereo not given), with -4.54% (inactive); and `Cc1ccc(NC(c2ccccc2)c2ccc3cccnc3c2O)cc1` (stereo not given), with -7.23% (inactive).
Then `Cc1ccc(C)c(C(=N)c2ccccc2Cc2ccccc2)c1`, with -12.5% (inactive).
For the compound `c1ccc(CSc2nnc3c4ccccc4c4ccccc4c3n2)cc1`, the hERG blockade was -3.1% (inactive).
Then `CN1C2CCC1CC(OC(c1ccccc1)c1ccccc1)C2` (stereo not given), with 44.2% (active); and `CC(C)CCNc1ncnc2[nH]ncc12`, with 0.816% (inactive); and `Fc1cccc(F)c1C(Nc1nncs1)Nc1nncs1`, with -2.76% (inactive).
Then `O=C1c2ccccc2C(=O)c2c(NC3CCCCC3)ccc(Nc3ccc(S(=O)(=O)O)cc3)c21`, with 16.1% (inactive); and `CN(C)CCCCN1CCc2c(n(C)c3ccccc23)C1=O`, with -2.05% (inactive); and `COc1cccc2c1C(=O)c1c(O)c3c(c(O)c1C2=O)CC(O)(C(=O)CO)CC3OC1CC(N)C(O)C(C)O1` (stereo not given), with 3.44% (inactive).
Then `O=C(O)C(C1NCCS1)N1Cc2ccccc2C1` (stereo not given), with -7.98% (inactive); and `O=S1(=O)CCN(c2ccccc2CC(c2c[nH]c3ccccc23)c2c[nH]c3ccccc23)CC1`, with 32.2% (active).
On to `NNC(=O)CCSc1ccccc1`, for which the hERG blockade is 3.37% (inactive).
Consider `CC(C)c1cc(C(F)(F)F)nc(NNc2nc(C(C)C)cc(C(F)(F)F)n2)n1`, for which the hERG blockade is 7.39% (inactive).
